Results reported in PubChem BioAssay (NCI).
Values joined by “and” are separate entries in the source; they are usually repeats but may differ in a detail not shown here. Identical values can stand only once. This is part of a sample that, as a whole, favours compounds with a hit. Of some 83,000 tested, about 20% had one in any assay.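 Compound tested at a single concentration for 48 hours in 96-well plates; a percent growth value below 10 was scored as active.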 Active and inactive are the calls of the source.

Assays:
Assay in all cases: NCI-60 one-dose screen, 48 h (100 = growth as untreated, 0 = no growth, -100 = all killed)
SK-MEL-2 melanoma = system: SK-MEL-2 melanoma
EKVX NSCLC = system: EKVX NSCLC
SN12C renal = system: SN12C renal
UO-31 renal = system: UO-31 renal
TK-10 renal = system: TK-10 renal
ACHN renal = system: ACHN renal
CAKI-1 renal = details: 10 µM unless noted
A498 renal = system: A498 renal
CCRF-CEM leukemia = system: CCRF-CEM leukemia
MOLT-4 leukemia = details: 10 µM unless noted
SR leukemia = system: SR leukemia
RPMI-8226 leukemia = details: 10 µM unless noted
OVCAR-8 ovarian = system: OVCAR-8 ovarian
OVCAR-5 ovarian = details: 10 µM unless noted
OVCAR-4 ovarian = system: OVCAR-4 ovarian
SK-OV-3 ovarian = system: SK-OV-3 ovarian
IGROV1 ovarian = system: IGROV1 ovarian
OVCAR-3 ovarian = system: OVCAR-3 ovarian
HS 578T breast = system: HS 578T breast
NCI/ADR-RES ovarian = system: NCI/ADR-RES ovarian

Measured: growth

O=C1CCN(Cc2ccccc2)C(=S)N1
inactive: SK-MEL-2 melanoma; 10 µM unless noted 107% and 103% | EKVX NSCLC; 10 µM unless noted 111% and 118% | SN12C renal; 10 µM unless noted 104% and 95.6% | UO-31 renal; 10 µM unless noted 87.5% and 83.7% | TK-10 renal; 10 µM unless noted 106% and 89.6% | ACHN renal; 10 µM unless noted 104% and 97.3% | CAKI-1 renal 101% and 96.1% | A498 renal; 10 µM unless noted 94.6% | CCRF-CEM leukemia; 10 µM unless noted 86.3% and 98.4% | MOLT-4 leukemia 78.2% and 98.5% | SR leukemia; 10 µM unless noted 65.4% and 101% | RPMI-8226 leukemia 94.5% and 102% | OVCAR-8 ovarian; 10 µM unless noted 106% and 107% | OVCAR-5 ovarian 106% and 101% | OVCAR-4 ovarian; 10 µM unless noted 100% | SK-OV-3 ovarian; 10 µM unless noted 101% | IGROV1 ovarian; 10 µM unless noted 92.4% and 91.5% | OVCAR-3 ovarian; 10 µM unless noted 123% and 103% | HS 578T breast; 10 µM unless noted 114% and 81.7% | NCI/ADR-RES ovarian; 10 µM unless noted 106% and 103%

CC(C)(C)c1cc(NC(=O)Cc2ccc(-c3cnc4cc(-c5cnn(CCN6CCOCC6)c5)ccc4n3)cc2)no1
inactive: SK-MEL-2 melanoma; 30 µM 29.7% | EKVX NSCLC; 10 µM 26.9% | EKVX NSCLC; 30 µM 19.1% | TK-10 renal; 10 µM 34.9% | TK-10 renal; 30 µM 40.8% | CCRF-CEM leukemia; 10 µM 15.5% | CCRF-CEM leukemia; 30 µM 10.4% | RPMI-8226 leukemia 22.5% | OVCAR-8 ovarian; 10 µM 18.6% | OVCAR-8 ovarian; 30 µM 26.1% | OVCAR-4 ovarian; 10 µM 10.1% | OVCAR-4 ovarian; 30 µM 22.9% | OVCAR-3 ovarian; 10 µM 28.4% | OVCAR-3 ovarian; 30 µM 22% | NCI/ADR-RES ovarian; 10 µM 12.8% | NCI/ADR-RES ovarian; 30 µM 16.9%
active: SK-MEL-2 melanoma; 10 µM -8.73% | SN12C renal; 10 µM 7.01% | SN12C renal; 30 µM 6.88% | UO-31 renal; 10 µM 1.27% | UO-31 renal; 30 µM 3.63% | ACHN renal; 10 µM 5.88% | ACHN renal; 30 µM 8.72% | A498 renal; 10 µM -26.9% | A498 renal; 30 µM -14.9% | SR leukemia; 10 µM 9.16% | SR leukemia; 30 µM 8.04% | SK-OV-3 ovarian; 10 µM -14.1% | SK-OV-3 ovarian; 30 µM 9.27% | IGROV1 ovarian; 10 µM -7.95% | IGROV1 ovarian; 30 µM -9.55% | HS 578T breast; 10 µM -5.25% | HS 578T breast; 30 µM 3.43%

CC(=O)NC(Cc1ccccc1)C(=O)Oc1ccc2ccccc2c1 (stereo not given)
inactive: SK-MEL-2 melanoma; 10 µM unless noted 108% and 113% | EKVX NSCLC; 10 µM unless noted 114% and 96.4% | SN12C renal; 10 µM unless noted 103% and 98.9% | UO-31 renal; 10 µM unless noted 64.8% and 86.6% | TK-10 renal; 10 µM unless noted 118% and 111% | ACHN renal; 10 µM unless noted 94.6% and 97.4% | CAKI-1 renal 94.8% and 98.1% | A498 renal; 10 µM unless noted 130% and 97.2% | CCRF-CEM leukemia; 10 µM unless noted 100% and 86.6% | MOLT-4 leukemia 111% and 102% | SR leukemia; 10 µM unless noted 113% | RPMI-8226 leukemia 90.2% | OVCAR-8 ovarian; 10 µM unless noted 103% and 105% | OVCAR-5 ovarian 108% and 93% | OVCAR-4 ovarian; 10 µM unless noted 101% and 97.6% | SK-OV-3 ovarian; 10 µM unless noted 91.5% | IGROV1 ovarian; 10 µM unless noted 135% and 111% | OVCAR-3 ovarian; 10 µM unless noted 122% and 100% | HS 578T breast; 10 µM unless noted 98.8% and 107% | NCI/ADR-RES ovarian; 10 µM unless noted 98.4% and 105%

Cc1cc(C)c(N)c(Br)c1
inactive: SK-MEL-2 melanoma; 10 µM unless noted 96.9% and 99.3% | EKVX NSCLC; 10 µM unless noted 110% and 97.1% | SN12C renal; 10 µM unless noted 110% and 101% | UO-31 renal; 10 µM unless noted 92.3% and 87.9% | TK-10 renal; 10 µM unless noted 108% and 112% | ACHN renal; 10 µM unless noted 106% and 95.4% | CAKI-1 renal 91.4% and 74.5% | A498 renal; 10 µM unless noted 134% and 88.8% | CCRF-CEM leukemia; 10 µM unless noted 97.4% and 90.1% | MOLT-4 leukemia 106% and 111% | SR leukemia; 10 µM unless noted 98.8% and 100% | RPMI-8226 leukemia 100% and 96.7% | OVCAR-8 ovarian; 10 µM unless noted 123% and 106% | OVCAR-5 ovarian 101% and 78.3% | OVCAR-4 ovarian; 10 µM unless noted 107% and 88.6% | SK-OV-3 ovarian; 10 µM unless noted 102% and 96% | IGROV1 ovarian; 10 µM unless noted 97.1% and 97.7% | OVCAR-3 ovarian; 10 µM unless noted 117% and 96.8% | HS 578T breast; 10 µM unless noted 121% and 93.6%

CCCCCCCCCCCCCCCc1cc(O)ccc1N
active: CCRF-CEM leukemia; 10 µM unless noted 5.23% and -6.89% | MOLT-4 leukemia -1.13% and -2.69%
inactive: SK-MEL-2 melanoma; 10 µM unless noted 105% and 106% | EKVX NSCLC; 10 µM unless noted 86.6% and 85.6% | SN12C renal; 10 µM unless noted 51.2% and 62.2% | TK-10 renal; 10 µM unless noted 123% and 98.3% | ACHN renal; 10 µM unless noted 90% and 76.8% | A498 renal; 10 µM unless noted 133% and 122% | SR leukemia; 10 µM unless noted 74.7% and 37.7% | RPMI-8226 leukemia 39.9% and 10.3% | OVCAR-8 ovarian; 10 µM unless noted 87.8% and 87.1% | OVCAR-5 ovarian 92.7% and 124% | SK-OV-3 ovarian; 10 µM unless noted 89.2% and 69% | IGROV1 ovarian; 10 µM unless noted 16.5% and 45.2% | OVCAR-3 ovarian; 10 µM unless noted 66.8% and 50.9% | HS 578T breast; 10 µM unless noted 107% and 95.2% | NCI/ADR-RES ovarian; 10 µM unless noted 72.1% and 49.7%
68.2% (inactive) and 1.52% (active): CAKI-1 renal
-59.8% (active) and 20.5% (inactive): UO-31 renal; 10 µM unless noted
65.2% (inactive) and -19.7% (active): OVCAR-4 ovarian; 10 µM unless noted

CC(=O)Nc1cccc2c1CCCC2
inactive: SK-MEL-2 melanoma; 10 µM unless noted 82.6% and 75% | EKVX NSCLC; 10 µM unless noted 96.6% and 94.7% | SN12C renal; 10 µM unless noted 103% and 100% | UO-31 renal; 10 µM unless noted 88.2% and 91% | TK-10 renal; 10 µM unless noted 85.6% and 83.7% | ACHN renal; 10 µM unless noted 102% and 110% | CAKI-1 renal 95.1% | A498 renal; 10 µM unless noted 97.8% and 121% | CCRF-CEM leukemia; 10 µM unless noted 82.6% and 100% | MOLT-4 leukemia 104% and 102% | SR leukemia; 10 µM unless noted 104% and 109% | RPMI-8226 leukemia 88.8% and 99% | OVCAR-8 ovarian; 10 µM unless noted 86.5% and 104% | OVCAR-4 ovarian; 10 µM unless noted 106% and 107% | SK-OV-3 ovarian; 10 µM unless noted 89% and 92.3% | IGROV1 ovarian; 10 µM unless noted 119% and 96.2% | OVCAR-3 ovarian; 10 µM unless noted 107% and 108% | HS 578T breast; 10 µM unless noted 92.8% and 110% | NCI/ADR-RES ovarian; 10 µM unless noted 97.6% and 96.9%

CC1(C)[C@@H](OC(=O)CCC(=O)O)CC[C@]2(C)[C@H]3C(=O)C=C4[C@@H]5C[C@@](C)(C(=O)O)CC[C@]5(C)CC[C@@]4(C)[C@]3(C)CC[C@@H]12
107% (inactive) and -59.9% (active): SK-MEL-2 melanoma; 10 µM unless noted
87.9% (inactive) and -0.335% (active): OVCAR-4 ovarian; 10 µM unless noted
106% (inactive) and -14.1% (active): OVCAR-8 ovarian; 10 µM unless noted
100% (inactive) and -30.4% (active): CAKI-1 renal
104% (inactive) and -74.9% (active): OVCAR-5 ovarian
104% (inactive) and -36.8% (active): TK-10 renal; 10 µM unless noted
103% (inactive) and -79.6% (active): ACHN renal; 10 µM unless noted
102% (inactive) and -19.1% (active): SN12C renal; 10 µM unless noted
102% (inactive) and -96.1% (active): UO-31 renal; 10 µM unless noted
92.6% (inactive) and -37.2% (active): CCRF-CEM leukemia; 10 µM unless noted
112% (inactive) and -65.7% (active): A498 renal; 10 µM unless noted
107% (inactive) and -33.4% (active): EKVX NSCLC; 10 µM unless noted
94.3% (inactive) and -13% (active): SR leukemia; 10 µM unless noted
88.3% (inactive) and -35% (active): MOLT-4 leukemia
104% (inactive) and -42.2% (active): RPMI-8226 leukemia
102% (inactive) and -64.1% (active): SK-OV-3 ovarian; 10 µM unless noted
112% (inactive) and -12.9% (active): HS 578T breast; 10 µM unless noted
107% (inactive) and -0.161% (active): NCI/ADR-RES ovarian; 10 µM unless noted
99.7% (inactive) and -94% (active): OVCAR-3 ovarian; 10 µM unless noted
